PubChem BioAssay (NCATS)
Records with an inconclusive call do not appear. The source made the active and inactive calls. Calls follow the shape of the dose curve; as a rule, active = well fitted cell-killing curve with a large enough effect; inconclusive = small, poorly fitted or top-dose-only effect, or effect the other way; inactive = no such curve, though single readings can be large or run the other way.

assay: Quantitative High-Throughput drug screen in 47 multiple myeloma cell lines against the NCATS MIPE library collection: UTMC2_PLB cell viability assay (AID 1919868); settings: CellTiter-Glo ATP luminescence, 48 h; viability (% of DMSO control): at 45.8 µM (top of the series); also: nearly all actives have a fitted effect of over 55% in size
Text: PI: Beverly A. Mock Ph.D.
Laboratory of Cancer Biology and Genetics,
Center for Cancer Research, National Cancer Institute,
National Institute of Health, Bethesda, Maryland
Drug resistance and disease progression are common in multiple myeloma (MM) patients, underscoring the need for new therapeutic combinations. […] We hypothesized that effective combinations would reduce MYC expression and enhance p16 activity. […] These preclinical data identify potentially useful drug combinations for evaluation in drug-resistant MM and reveal potential mechanisms of combined drug sensitivity.
Described herein is the primary MIPE qHTS used to cherrypick compounds. Validated compounds were then further tested for potential synergistic activiy.
[1] Peat TJ, Gaikwad SM, Dubois W, Gyabaah-Kessie N, Zhang S, Gorjifard S, Phyo Z, Andres M, Hughitt VK, Simpson RM, Miller MA, Girvin AT, Taylor A, Williams D, D'Antonio N, Zhang Y, Rajagopalan A, Flietner E, Wilson K, Zhang X, Shinn P, Klumpp-Thomas C, McKnight C, Itkin Z, Chen L, Kazandijian D, Zhang J, Michalowski AM, Simmons JK, Keats J, Thomas CJ, Mock BA. Drug combinations identified by high-throughput screening promote cell cycle transition and upregulate Smad pathways in myeloma. Cancer Lett. 2023 Aug 1;568:216284. doi: 10.1016/j.canlet.2023.216284. Epub 2023 Jun 24. PMID: 37356470; PMCID: PMC10408729.
SEQUENCE No. (e.g., 1, 2, 3, etc.); […] (e.g., Cells, Incubation, Reagent, etc.); VALUE and DESCRIPTION.
1; Cells; 5 uL; white, solid bottom 1536-well Greiner assay plate.
2; Compounds; 23 nL; Kalypsis pin tool (Wako USA) equipped with a 1536-well pin head to transfer to the assay plates.
3; Incubation; 48 hours; 37C incubation.
4; Reagent;5uL; CellTiter Glo (Promega).
5; Detector; 425V; Luminescence; Viewlux PerkinElmer.
NOTES (numbers refer to Sequence numbers above)
1. The cell-based screening methods employed in this study were like those previously published. Briefly, the corresponding myeloma cell lines were screened in 1,536-well plates with 500 cells, 5-uL per well for inhibition of cell viability (assessed by measuring ATP levels with CellTiterGlo).
2. NCATS MIPE 4.0 library of approved and investigational drugs were added using the Kalypsis pin tool. Wells treated with DMSO only for 100% viability and media only for 0% viability were used as controls.
3. The assay plates were covered and incubated for 48 hours in a 37C, 5% CO2 incubator with controlled humidity.
4. After 48 hours, CellTilter-GloTM luminescent substrate mix (Promega) reagent was added to the assay plate and plates we incubated for 5 min at room temperature.
5. Signal was measured as median relative luminescence units on a ViewLux (PerkinElmer) multiplate reader.
[1] Heske CM, Davis MI, Baumgart JT, Wilson K, Gormally MV, Chen L, Zhang X, Ceribelli M, Duveau DY, Guha R, Ferrer M, Arnaldez FI, Ji J, Tran HL, Zhang Y, Mendoza A, Helman LJ, Thomas CJ. Matrix Screen Identifies Synergistic Combination of PARP Inhibitors and Nicotinamide Phosphoribosyltransferase (NAMPT) Inhibitors in Ewing Sarcoma. Clin Cancer Res. 2017 Dec 1;23(23):7301-7311. doi: 10.1158/1078-0432.CCR-17-1121. Epub 2017 Sep 12. PMID: 28899971; PMCID: PMC6636827.
Potency is read from the fitted curve at half-maximal effect.

Row | SMILES | viability (% of DMSO control) | Potency
1 | O=C1CC[C@@]2(O)[C@H]3Cc4ccc(O)c5c4[C@@]2(CCN3CC2CC2)[C@H]1O5 | 174% (inactive) | 
2 | COC1(CS(=O)c2ccccc2)CCN(CCc2c[nH]c3ccc(F)cc23)CC1 (stereo not given) | 98.1% (inactive) | 
3 | COc1ccc(C(=O)c2c(C)n(CCN3CCOCC3)c3ccccc23)cc1 | 138% (inactive) | 
4 | C[C@@H]1O[C@@H](O[C@H]2C[C@@H](O)[C@]3(CO)[C@H]4[C@H](O)C[C@]5(C)[C@@H](C6=CC(=O)OC6)CC[C@]5(O)[C@@H]4CC[C@]3(O)C2)[C@H](O)[C@H](O)[C@H]1O |  | 11.8 nM (active)
5 | COc1ccc2c(c1OC)CN1CCc3cc4c(cc3C1C2)OCO4 (stereo not given) |  | 2090 nM (active)
6 | N[C@@H](Cc1ccc(N(CCCl)CCCl)cc1)C(=O)O |  | 935 nM (active)
7 | CN1CCN(C(=O)O[C@H]2c3nccnc3C(=O)N2c2ccc(Cl)cn2)CC1 | 181% (active) | 
8 | C[C@@H]1[C@@H](C(=O)C[C@H]2O[C@@H]3O[C@]4(C)CC[C@@H]5[C@H](C)CC[C@@H]([C@H]2C)[C@@]35OO4)O[C@@H]2O[C@]3(C)CC[C@H]4[C@H](C)CC[C@@H]1[C@@]24OO3 |  | 166 nM (active)
9 | CN(C)CCN(C)CCc1ccc(Cl)c(Cl)c1 | 185% (inactive) | 
10 | COC[C@H]1OC(=O)c2coc3c2[C@@]1(C)C1=C(C3=O)C2CCC(=O)[C@@]2(C)C[C@H]1OC(C)=O (stereo not given in full) |  | 264 nM (active)
11 | CC(O)(CS(=O)(=O)c1ccc(F)cc1)C(=O)Nc1ccc(C#N)c(C(F)(F)F)c1 (stereo not given) |  | 4180 nM (active)
12 | C[C@@H]1[C@@H](CC(C[C@H]2O[C@@H]3O[C@]4(C)CC[C@@H]5[C@H](C)CC[C@@H]([C@H]2C)[C@@]35OO4)C[S+](=O)([O-])c2ccc(COC(=O)N(C)C)cc2)O[C@@H]2O[C@]3(C)CC[C@H]4[C@H](C)CC[C@@H]1[C@@]24OO3 (stereo not given in full) |  | 187 nM (active)
13 | C=C(C)[C@H]1Cc2c(ccc3c2O[C@@H]2COc4cc(OC)c(OC)cc4[C@@H]2C3=O)O1 |  | 332 nM (active)
14 | Cc1sc2c(c1C)C(c1ccc(Cl)cc1)=N[C@@H](CC(=O)OC(C)(C)C)c1nnc(C)n1-2 |  | 662 nM (active)
15 | COc1ccc(C(CN(C)C)C2(O)CCCCC2)cc1 (stereo not given) | 129% (inactive) | 
